Laboratory results published in PubChem BioAssay.

assay: binders from COS7 lysate, DM2A8 probe, primary screen, torsin A project, cell lysate, small-molecule microarray, fluorescence 635/667 (AID 1065); details: higher = more signal, COS7 lysate expressing mutant human TOR1A

Compound	composite z-score
C=CC(=C)[C@H]1Oc2ccccc2S(=O)(=O)N2CCC[C@@H]12	0.196
C=C[C@@H](COC(=O)OC(C)(C)C)N(Cc1ccc(OC)cc1)S(=O)(=O)c1ccc(Br)cc1	0.544
COCC(=C=CC[C@@H](O)c1cccc(OCCO)c1)C[C@@H](O)c1ccccn1	0.0883
O=C(CS)NCCCCCCNC(=O)[C@@H]1C[C@@H]2C(=O)NCC(=O)N2[C@@H]1c1cccc(OCCO)c1	0.024
C=C(CC1([C@@H](NP(=O)(c2ccccc2)c2ccccc2)[C@H]2C[C@@H]2CCCC)CC1)c1ccccc1	-0.417
COC(=O)[C@@]1(Cc2ccc(F)cc2)[C@H]2c3cc(C(=O)N(C)C)n(Cc4cc(F)c(F)c(F)c4)c3C[C@H]2CN1C(=O)c1ccccc1	-0.528
CN(C)CCCC[C@@H]1NC(=O)[C@H]2C[C@@H](C(=O)NCCCCCCN)[C@@H](c3ccc(O)cc3)N2C1=O	1.03
CN(C)CCCCCCNC(=O)[C@H]1C[C@H]2C(=O)N[C@@H](CCCCN)C(=O)N2[C@H]1c1cccc(OCCO)c1	2.48
CC(C)=CCCC(C)=CC(O)C1C=CC2C(=O)N(C)C(=O)C2N1Nc1ccccc1 (configuration not stated)	0.708
CCS[C@H]1[C@@H](C(=O)O)[C@H](c2ccc(C)cc2)N(S(=O)(=O)c2ccc(C)cc2)[C@@H]1CC	-0.0564
CCC(CC)C(O)C1C=CC2C(=O)NC(=O)C2N1Nc1ccc(Cl)cc1Cl (configuration not stated)	0.318
COC(=O)[C@@]1(Cc2ccc(F)cc2)[C@H]2c3cc(C(=O)N(C)C)n(Cc4ccccc4)c3C[C@H]2CN1C(=O)c1ccccc1	-0.267
C=CCNC(=O)[C@H]1[C@@H]2C(=O)O[C@@H](c3ccccc3)[C@@H](c3ccccc3)N2[C@@H](c2ccccc2OCCO)[C@]12C(=O)Nc1ccc(C#CCCO)cc12	-0.773
COCCCNC(=O)[C@]1(CCC(=O)OC(C)(C)C)N=C(c2ccc(OCCCO)cc2)O[C@@H]1c1ccccc1CN=[N+]=[N-]	1.19
O=C1OCCC/C=C\[C@H]2OC34C=CCN(Cc5ccccc5)C(=O)[C@H]3N(CCCO)C(=O)[C@@H]4C12 (some centres not stated)	2.29
CN1C(=O)C2C=CC(C(O)C3CC=CCC3)N(N(c3ccccc3)c3ccccc3)C2C1=O (configuration not stated)	-0.0811

Compound	composite z-score
C=CCC(OC(C)=O)[C@@H]1[C@@H](N(Cc2ccc(-c3cccc(C(F)(F)F)c3)o2)C(=O)c2ccc(C)cc2)c2cc(OCCCO)ccc2N1C(=O)Cc1ccc2ccccc2c1 (some centres not stated)	-0.752
CO[C@H]1O[C@H](CO)[C@@H](OC(=O)Nc2ccccc2)[C@H](OC(=O)Nc2ccccc2)[C@@H]1OC(=O)Nc1ccccc1	0.692
O=C(OCc1ccccc1)C1=CCC2c3[nH]c4ccccc4c3C(=O)C1N2S(=O)(=O)c1ccccc1[N+](=O)[O-] (configuration not stated)	-0.0749
C=C(CCCC)/C(=C/C[C@@H](OC(C)=O)c1ccc(OCCO)cc1)c1cnc2ccccc2c1	0.372
COc1ccc([Si](C)(C)[C@@H]2[C@@H](CC(=O)N3CCC[C@H]3CO)O[C@]3(C(=O)N(c4ccccc4)c4ccccc43)[C@H]2C)cc1	0.411
CC(C)NC(=O)[C@@]1(C)c2ccccc2C(=O)N(Cc2cc(C(F)(F)F)cc(C(F)(F)F)c2)[C@H]1c1ccc(CO)cc1	-1.42
CNS(=O)(=O)c1ccc(C)cc1	0.182
O=C(c1ccccc1)N1Cc2ccccc2C[C@@]2(COC(c3ccc(OCCCO)cc3)=N2)C1=O	0.711
COc1ccc(CCNC(=O)[C@@]2(Sc3ccc(C)cc3)CC(=O)N(C3Cc4ccccc4C3)[C@@H]2c2ccc(CO)cc2I)cc1	0.0778
COc1cc2c(cc1OC)CN(C(=O)[C@@H]1[C@H]3C(=O)O[C@H](c4ccccc4)[C@H](c4ccccc4)N3[C@H](c3ccc(O)cc3)[C@@]13C(=O)Nc1ccccc13)CC2	0.797
COc1ccc([Si](C)(C)[C@@H]2[C@@H](CCO)O[C@]3(C(=O)N(Cc4ccc(N(C=O)c5ccccc5)cc4)c4ccccc43)[C@H]2C)cc1	0.0422
COc1cc(COC(C)=O)ccc1OC(C)=O	-0.0075
COc1ccccc1CN1C(=O)c2ccccc2[C@@H](C(=O)NC2CC2)[C@@H]1c1ccc(CO)cc1	0.293
CCCC[C@@H]1C[C@H]1[C@@H](NC(=O)c1ccco1)c1ccccc1C(F)(F)F	-0.108
O=C1C2C=CC(C(O)c3cc(C(F)(F)F)cc(C(F)(F)F)c3)N(n3cnnc3)C2C(=O)N1Cc1ccccc1 (configuration not stated)	0.0607
CN(C)CCCCCCNC(=O)[C@H]1C[C@H]2C(=O)N3CCC[C@H]3C(=O)N2[C@H]1c1ccc(O)cc1	1.93
